In PubChem BioAssay (NCATS) one finds Potency data, which are given here for 23 compounds.

Records with an inconclusive call do not appear. Where a call stands in place of a potency, no number is given. Calls of active or inactive are those of the source. Calls come from the whole dose curve; as a rule, active = well fitted curve in the direction sought with a large enough effect; inconclusive = small, poorly fitted or top-dose-only effect, or another doubt; inactive = no such curve, though single readings can be large; an effect the other way counts as inactive or inconclusive.

Assay [1] has as its target Aldehyde dehydrogenase, mitochondrial (Homo sapiens) (UniProt P05091). Briefly: qHTS for Inhibitors of the Aldehyde Dehydrogenase Family (ALDH2) Primary screen (AID 2061308). Note: nearly all actives have a fitted effect of over 55% in size. The note with it: ALDH2 enzyme inhibition qHTS, 1536-well; series mostly up to 56 µM.
Assay [2] deals with Retinaldehyde dehydrogenase 3 (Homo sapiens) (UniProt P47895). The assay can be described thus: qHTS for Inhibitors of the Aldehyde Dehydrogenase Family (ALDH1A3) Primary screen (AID 2061315). The note with it: ALDH inhibition qHTS; series mostly up to 56 µM. A general note: In qHTS, concentration-response curves come from the screen itself.

Turning to `COc1cccc(NC(=S)N2CCN(c3cccc(C(F)(F)F)n3)CC2)n1`, the Potency entry in assay [1] and in assay [2] was “inactive” each time.

Take `O=C(Cc1ccccc1)Nc1ccc(S(=O)(=O)Nc2nccs2)cc1`: the Potency entry in assay [1] and in assay [2] was “inactive” in each case.

In the case of `CC(=O)Nc1sc2c(c1-c1ccc3nc[nH]c3c1)CCNC2`, the Potency result in assay [1] and in assay [2] was “inactive” each time.

For the compound `CC(=O)N1CCc2cc(S(=O)(=O)Nc3ccc(C)c(C)c3)ccc21`, the Potency entry in assay [1] and in assay [2] was “inactive” each time.

For `Fc1cccc(CNc2ncnc3ccc(-c4ccoc4)cc23)c1`, the Potency result in assay [1] and in assay [2] was “inactive” each time.

For the compound `Cc1cn(-c2cc(F)cc(NC(=O)c3ccc(C)c(Nc4nccc(-c5cccnc5)n4)c3)c2)cn1`, the Potency result in assay [1] and in assay [2] was “inactive” in each case.

Consider `Oc1c(CN2CCCCC2)cc(COCc2ccccc2)c2cccnc12`, for which the Potency result in assay [1] and in assay [2] was “inactive” throughout.

For the compound `COc1cccc(CNc2ccc(S(=O)(=O)Nc3cccc(N4CCNCC4)c3)cc2)c1O`, the Potency entry in assay [1] and in assay [2] was “inactive” each time.

For `CC(=O)CC(=O)Nc1ccc(Cl)c(C(F)(F)F)c1`, the Potency entry in assay [1] and in assay [2] was “inactive” throughout.

For `CCCCNC(=S)NCCCN(Cc1ccc(Cl)c(Cl)c1)c1ccc(Br)cn1`, the Potency result in assay [1] and in assay [2] was “inactive” in each case.

Turning to `Cc1ccc(S(=O)(=O)Nc2cnccc2C(=O)Nc2nc(-c3ccc(Oc4ccccc4)cc3)cs2)cc1`, the Potency entry in assay [1] and in assay [2] was “inactive” throughout.

Consider `Cc1cc2c(s1)c1cnn(Cc3c(F)c(F)c(C)c(F)c3F)c(=O)c1n2C`, for which the Potency result in assay [1] and in assay [2] was “inactive” in each case.

For `O=S(=O)(c1ccc2c(c1)OCCO2)N1CCN(S(=O)(=O)c2ccc(Br)cc2F)CC1`, the Potency result in assay [1] and in assay [2] was “inactive” each time.

Take `CC[C@@H]1C(=O)O[C@]23C=C[C@@H]4C(C(=O)OC)=CO[C@H](O[C@@H]12)[C@@H]43`: the Potency result in assay [1] and in assay [2] was “inactive” throughout.

`O=C1CCCC2=C1C1(CCCOC1)N=C(Nc1nc3ccccc3o1)N2` (stereo unspecified): the Potency result in assay [1] and in assay [2] was “inactive” each time.

As for `CCNC(=O)c1ccc(-c2ccc3ncnc(NCC4CCCO4)c3c2)o1` (stereo unspecified), the Potency entry in assay [1] and in assay [2] was “inactive” in each case.

In the case of `CCCn1c(C)nc2c(N(CCOC)CCOC)nc(C)nc21`, the Potency result in assay [1] and in assay [2] was “inactive” each time.

As for `COc1cc(OC)c(C(CC(=O)N2CC(C)CC(C)C2)c2ccc3c(c2)OCO3)c(OCC(N)=O)c1` (stereo unspecified), the Potency entry in assay [1] and in assay [2] was “inactive” in each case.

On to `COc1cc(OC)cc(C2=Nn3c(nnc3-c3ccccc3O)SC2)c1`, for which the Potency entry in assay [1] and in assay [2] was “inactive” in each case.

Take `O=S(=O)(c1ccc2c(c1)OCCO2)N1CCN(S(=O)(=O)c2ccco2)CC1`: the Potency entry in assay [1] and in assay [2] was “inactive” throughout.

Turning to `Clc1cccc(-c2ccc3ncnc(NCc4cccnc4)c3c2)c1`, the Potency entry in assay [1] and in assay [2] was “inactive” each time.

For the compound `CC(=O)Nc1cc2c(s1)CNCC2`, the Potency result in assay [1] and in assay [2] was “inactive” throughout.

On to `O=C(Nc1ccc(-c2nc3ccccc3[nH]2)cc1)Nc1ccc2c(c1)CCCO2`, for which the Potency entry in assay [1] and in assay [2] was “inactive” each time.
